Measured values published in PubChem BioAssay (NCATS).
Records with an inconclusive call do not appear. A number with no mark means an inactive call. Activity calls are given as the source filed them. Calls follow the shape of the dose curve; as a rule, active = well fitted curve in the direction sought with a large enough effect; inconclusive = small, poorly fitted or top-dose-only effect, or another doubt; inactive = no such curve, though single readings can be large; an effect the other way counts as inactive or inconclusive.
% is scaled to controls: 0 for no effect and ±100 for the full control effect; potency is read from the fitted curve at half-maximal effect.
Also: nearly all actives have a fitted effect of over 55% in size.

Assay: qHTS of pediatric cancer cell lines to identify multiple opportunities for drug repurposing: Confirmatory screen for Rh18 cells (AID 1347125)
Conditions: Rh18 rhabdomyosarcoma cells, viability; series mostly up to 45.9 µM; activity change, negative = cytotoxic: at the top concentration
In short: (§1)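 Viability after 48 h compound treatment at 37C, 500-1,000 cells/well, read as ATP luminescence with CellTiter-Glo. Primary screens used 11-point (MIPE, 0.78 nM-46 µM) or 8-point (NPC, 0.59 nM-46 µM) final concentrations; follow-up screens used 11-point dilutions.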
For `C[C@@]12OC(=O)[C@]1([C@@H](O)[C@@H]1C=CCCC1)NC(=O)[C@H]2CCCl`, the Potency was 1170 nM (active).
For `O=C(O)CCCOc1ccc(Cl)cc1Cl`, the “activity change, negative = cytotoxic” value was -17.2% [at 95.5 µM].
For `C[C@@H]1CC[C@@]2(OC1)O[C@H]1C[C@H]3[C@@H]4CC=C5C[C@@H](O[C@@H]6O[C@H](CO)[C@@H](O[C@@H]7O[C@@H](C)[C@H](O)[C@@H](O)[C@@H]7O)[C@H](O)[C@@H]6O[C@@H]6O[C@@H](C)[C@H](O)[C@@H](O)[C@@H]6O)CC[C@]5(C)[C@@H]4CC[C@]3(C)[C@@H]1[C@H]2C`, the Potency was 10400 nM (active).
In the case of `CC=C(C)C(=O)N[C@@H](c1ccccc1)[C@@H](O)C(=O)O[C@H]1C[C@@]2(O)[C@@H](OC(=O)c3ccccc3)[C@@H]3[C@]4(OC(C)=O)CO[C@@H]4C[C@H](O)[C@@]3(C)C(=O)[C@H](OC(C)=O)C(=C1C)C2(C)C`, the “activity change, negative = cytotoxic” value is reported as -23%.
In the case of `CC(C)[C@]12O[C@@H]1[C@@H]1O[C@]13[C@]1(O[C@H]1C[C@@H]1C4=C(CC[C@@]13C)C(=O)OC4)[C@H]2O`, the Potency is reported as 82.7 nM (active).
With `CC=C(C)C(=O)O[C@H]1C(C)=C2[C@@H]3OC(=O)[C@@](C)(O)[C@@]3(O)[C@@H](OC(=O)CCC)C[C@](C)(OC(C)=O)[C@@H]2[C@@H]1OC(=O)CCCCCCC` the “activity change, negative = cytotoxic” value was 16.1%.
For `CCC(=O)OC1CCC2C3CCC4=CC(=O)CC[C@@]4(C)C3CC[C@]12C` (some centres undefined), the “activity change, negative = cytotoxic” value was -5.37%.
For `Cc1[nH]nc2ccc(-c3cncc(OC[C@@H](N)Cc4c[nH]c5ccccc45)c3)cc12`, the Potency was 4650 nM (active).
For `C[C@H]1CCCC=CC2C[C@H](O)C[C@@H]2[C@H](O)C=CC(=O)O1` (some centres undefined), the Potency was 104 nM (active).
In the case of `O=C1C(I)=CC(=C(c2cc(I)c(O)c(I)c2)c2ccccc2C(=O)O)C=C1I`, the “activity change, negative = cytotoxic” value is reported as -3.05%.
In the case of `CC[C@@H]1[C@@H](C)O[C@@](O)([C@@H](C)[C@H](O)[C@H](C)[C@H]2OC(=O)C=CC=C[C@@H](C)[C@@H]([C@@H](C)[C@@H](O)[C@H](C)[C@@]3(O)C[C@H](O[C@H]4C[C@H](O)[C@H](O)[C@H](C)O4)[C@H](CC)[C@@H](C)O3)OC(=O)C=CC=C[C@@H]2C)C[C@H]1O[C@H]1C[C@H](O)[C@H](O)[C@H](C)O1`, the “activity change, negative = cytotoxic” value is reported as -4.12%.
For `CS(=O)(=O)c1ccc(C(=O)C2C(=O)CCCC2=O)c([N+](=O)[O-])c1`, the “activity change, negative = cytotoxic” value was 17.6% [at 95.5 µM].
In the case of `O=C(N[C@H]1CN2CCC1CC2)c1ccc(Cl)cc1`, the “activity change, negative = cytotoxic” value is reported as 3.87%.
For `CC[C@H]1C=CC=CC[C@@H](C)[C@H](O)[C@@](C)(O)C(=O)[C@@H](C)[C@H](O)[C@@H](C)C(=O)[C@@H](C)[C@H](O)[C@@H](C)C=CC(=O)O[C@@H]2[C@@H](C)[C@H](CC1)O[C@]1(CC[C@H](C)[C@H](C[C@@H](C)O)O1)[C@H]2C`, the “activity change, negative = cytotoxic” value was -16.2%.
For `O=c1[nH]c2ccc(Cl)cc2c(N[C@@H]2CN3CCC2CC3)c1-c1nc2ccccc2[nH]1`, the Potency was 26100 nM (active).
For `C[C@]12Cc3cn[nH]c3C[C@@H]1CC[C@@H]1[C@H]2CC[C@@]2(C)[C@H]1CC[C@]2(C)O`, the “activity change, negative = cytotoxic” value was -24.7%.
With `CC(C)(C)C(O)C(Oc1ccc(Cl)cc1)n1cncn1` (centres undefined) the “activity change, negative = cytotoxic” value was -5.11% [at 95.5 µM].
In the case of `COc1cc([C@@H]2c3cc4c(cc3[C@@H](O)C3COC(=O)C32)OCO4)cc(OC)c1O` (some centres undefined), the “activity change, negative = cytotoxic” value is reported as -4.08%.
For `CC(=O)[O][Hg][c]1ccccc1`, the Potency was 4650 nM (active).
In the case of `O=[N+]([O-])c1c(Cl)c(Cl)cc(Cl)c1Cl`, the “activity change, negative = cytotoxic” value is reported as -12% [at 95.5 µM].
With `O=C(O)COc1nc(Cl)c(Cl)cc1Cl` the “activity change, negative = cytotoxic” value was 1.7% [at 95.5 µM].
With `CC(C)(O)C=CC(=O)[C@](C)(O)[C@H]1[C@H](O)C[C@]2(C)[C@@H]3CC=C4[C@@H](C=C(O)C(=O)C4(C)C)[C@]3(C)C(=O)C[C@@]12C` the Potency was 147 nM (active).
With `CC(C)N[C@@H]1CCn2c(=O)[nH]c3cccc(c32)[C@@H]1O` the “activity change, negative = cytotoxic” value was 4.7%.
With `CC[C@@]1(O)C(=O)OCc2c1cc1n(c2=O)Cc2cc3ccccc3nc2-1` the Potency was 827 nM (active).
For `Cc1ccccc1-n1c(Cn2cnc3c(N)ncnc32)nc2cccc(C)c2c1=O`, the “activity change, negative = cytotoxic” value was -17.6%.
In the case of `CC1=C(O)C(=O)C=C2C1=CC=C1[C@@]2(C)CC[C@@]2(C)[C@@H]3C[C@](C)(C(=O)O)CC[C@]3(C)CC[C@]12C`, the Potency is reported as 2330 nM (active).

Assay: qHTS of pediatric cancer cell lines to identify multiple opportunities for drug repurposing: Confirmatory screen for Rh30 cells (AID 1347126)
Conditions: Rh30 rhabdomyosarcoma cell viability; series mostly up to 45.9 µM; activity change, negative = cytotoxic: at the top concentration
In short: as §1
In the case of `O=C(O)CCCOc1ccc(Cl)cc1Cl`, the “activity change, negative = cytotoxic” value is reported as 0% [at 97.2 µM].
In the case of `C[C@@H]1O[C@@H](O[C@@H]2C=C3CC[C@@H]4[C@@H](CC[C@]5(C)[C@H](c6ccc(=O)oc6)CC[C@@]45O)[C@@]3(C)CC2)[C@H](O)[C@H](O)[C@H]1O`, the Potency is reported as 46.5 nM (active).
With `CCCN1CCO[C@@H]2c3cc(O)ccc3OC[C@@H]21` the Potency was 8270 nM (active).
In the case of `C[C@@H]1CC[C@@]2(OC1)O[C@H]1C[C@H]3[C@@H]4CC=C5C[C@@H](O[C@@H]6O[C@H](CO)[C@@H](O[C@@H]7O[C@@H](C)[C@H](O)[C@@H](O)[C@@H]7O)[C@H](O)[C@@H]6O[C@@H]6O[C@@H](C)[C@H](O)[C@@H](O)[C@@H]6O)CC[C@]5(C)[C@@H]4CC[C@]3(C)[C@@H]1[C@H]2C`, the Potency is reported as 4140 nM (active).
For `CCC(=O)OC1CCC2C3CCC4=CC(=O)CC[C@@]4(C)C3CC[C@]12C` (some centres undefined), the “activity change, negative = cytotoxic” value was -2.18%.
For `C[C@H]1CCCC=CC2C[C@H](O)C[C@@H]2[C@H](O)C=CC(=O)O1` (some centres undefined), the Potency was 3690 nM (active).
In the case of `CS(=O)(=O)c1ccc(C(=O)C2C(=O)CCCC2=O)c([N+](=O)[O-])c1`, the “activity change, negative = cytotoxic” value is reported as 11.2% [at 97.2 µM].
For `O=C(Nc1ccncc1)C(=O)c1cn(Cc2ccc(Cl)cc2)c2ccccc12`, the “activity change, negative = cytotoxic” value was -16.3%.
With `COc1cc2cc(c1Cl)N(C)C(=O)C[C@H](OC(=O)C(C)C)[C@]1(C)O[C@H]1[C@H](C)[C@@H]1C[C@@](O)(NC(=O)O1)[C@H](OC)C=CC=C(C)C2` the “activity change, negative = cytotoxic” value was -4.63%.
For `O=c1[nH]c2ccc(Cl)cc2c(N[C@@H]2CN3CCC2CC3)c1-c1nc2ccccc2[nH]1`, the Potency was 5220 nM (active).
For `CC(C)(C)C(O)C(Oc1ccc(Cl)cc1)n1cncn1` (centres undefined), the “activity change, negative = cytotoxic” value was 0% [at 97.2 µM].
With `COc1cc([C@@H]2c3cc4c(cc3[C@@H](O)C3COC(=O)C32)OCO4)cc(OC)c1O` (some centres undefined) the “activity change, negative = cytotoxic” value was 0.574%.
In the case of `CC(=O)[O][Hg][c]1ccccc1`, the Potency is reported as 1310 nM (active).
For `O=[N+]([O-])c1c(Cl)c(Cl)cc(Cl)c1Cl`, the “activity change, negative = cytotoxic” value was 5.88% [at 97.2 µM].
For `O=C(O)COc1nc(Cl)c(Cl)cc1Cl`, the “activity change, negative = cytotoxic” value was 5.21% [at 97.2 µM].
In the case of `CC(C)(O)C=CC(=O)[C@](C)(O)[C@H]1[C@H](O)C[C@]2(C)[C@@H]3CC=C4[C@@H](C=C(O)C(=O)C4(C)C)[C@]3(C)C(=O)C[C@@]12C`, the Potency is reported as 827 nM (active).
In the case of `CC(C)N[C@@H]1CCn2c(=O)[nH]c3cccc(c32)[C@@H]1O`, the “activity change, negative = cytotoxic” value is reported as 8.35%.
In the case of `Cc1c(N)nc([C@H](CC(N)=O)NC[C@@H](N)C(N)=O)nc1C(=O)N[C@H](C(=O)N[C@@H](C)[C@H](O)[C@@H](C)C(=O)N[C@@H](C(=O)NCCc1nc(-c2nc(C(=O)NCCC[S+](C)C)cs2)cs1)[C@@H](C)O)C(O[C@H]1O[C@H](CO)[C@H](O)[C@@H](O)[C@@H]1O[C@H]1O[C@H](CO)[C@@H](O)[C@H](OC(N)=O)[C@H]1O)c1cnc[nH]1` (some centres undefined), the “activity change, negative = cytotoxic” value is reported as -17.8%.
For `CC[C@@]1(O)C(=O)OCc2c1cc1n(c2=O)Cc2cc3ccccc3nc2-1`, the Potency was 737 nM (active).
For `Cc1ccccc1-n1c(Cn2cnc3c(N)ncnc32)nc2cccc(C)c2c1=O`, the “activity change, negative = cytotoxic” value was 14.8%.
In the case of `CC(=Cc1csc(C)n1)[C@@H]1C[C@H]2O[C@]2(C)CCC[C@H](C)[C@@H](O)[C@@H](C)C(=O)C(C)(C)[C@@H](O)CC(=O)O1`, the “activity change, negative = cytotoxic” value is reported as -46.3%.
In the case of `CO[C@H]1CCC(O[C@H]2C[C@H]([C@]3(C)CC[C@]4(C[C@H](O)[C@@H](C)[C@@H]([C@@H](C)C=C(C)C(=O)[C@H](C)C[C@H](C)C(=O)O)O4)O3)O[C@]3(O[C@@H]([C@H]4O[C@@](O)(CO)[C@H](C)C[C@H]4C)C[C@H]3C)[C@H]2C)O[C@H]1C` (some centres undefined), the “activity change, negative = cytotoxic” value is reported as -18%.
With `CC1=C(O)C(=O)C=C2C1=CC=C1[C@@]2(C)CC[C@@]2(C)[C@@H]3C[C@](C)(C(=O)O)CC[C@]3(C)CC[C@]12C` the Potency was 1850 nM (active).
